From PubChem
Rows were chosen to be rich in hits. Some 3.3% of all compounds tested hit in one or more screens of this group.
PI5P4Ka inh: inhibitors of human PI5P4K alpha; PI5P4Kalpha enzyme, ADP-Glo luminescence, 60 min; active compounds read low; max response, %; 1.2% of 330,000 active; AID 652105; active means max response of -50% or lower; inconclusive means between -30% and -50%; inactive means -30% or higher; further: value at the top dose of about 77 µM
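Reactions run in 0.038 M HEPES pH 7.4, 0.28 mM EGTA, 0.1% CHAPS and 5% DMSO, with PI5P4Kalpha, substrate, compound and 5 microM ATP final, one hour at room temperature. Readout is ADP-Glo luminescence.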
WRN inhibitor: WRN helicase (human) inhibition. WRN helicase unwinding, fluorescent forked duplex, kinetic. Potency, µM (top dose mostly 114 µM), for the others: top-dose activity change, negative = inhibition, usual class: inhibitors. 0.46% of 360,000 active; further: potency means the concentration at half of the fitted maximal effect; nearly all actives have a fitted effect of over 55% in size
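WRN at 20 nM final preincubated with compound 15 min at room temperature; reaction started with 100 nM fluorophore/quencher forked duplex oligonucleotide and 2 mM ATP final. Unwinding followed kinetically by red fluorescence (ex 525, em 598 nm).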
USP2a block: blocks human ubiquitin-specific protease USP2a | O75604 | USP2 core, Ub-CHOP2 coupled fluorogenic reporter, 485/531 | Potency, µM (highest dose often 38.3 µM), without a hit: top-dose activity change, negative = inhibition, hits mostly inhibitors | 0.01% of 330,000 active;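 further: potency means the concentration at half of the fitted maximal effect; plate controls were DMSO wells for no effect and full inhibition by NEM control for full effect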
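Cell-free coupled assay: 10nM USP2 core preincubated 30min RT with compound in Tris-HCl pH 8.0/CaCl2/CHAPS buffer, then 25nM Ub-CHOP2 and 25nM reporter substrate; fluorescence (Ex 485/Em 531) read after 60min RT, normalized to NEM inhibition, concentration-response curves fitted.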
USP1-UAF1 inh: blocks the human USP1/UAF1 deubiquitinase complex. recombinant USP1/UAF1, Ub-Rhodamine cleavage fluorescence. Potency, µM (doses to about 57.1 µM), for the others: top-dose activity change, negative = inhibition, usual class: inhibitors. 0.23% of 390,000 active. AID 743255; further: potency means the concentration at half of the fitted maximal effect; nearly all actives have a fitted effect of over 60% in size
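Step one: compound is pinned into 1nM USP1/UAF1 in HEPES pH 7.8 buffer with TCEP. Step two: 15 min room-temperature incubation. Step three: Ub-Rho (150nM final) starts cleavage, tracked by fluorescence over six one-minute reads.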
PLK1 PBD block: blocks phosphopeptide binding to human PLK1 polo-box domain; P53350; Plk1 PBD binding of FITC phosphopeptide, fluorescence polarization; Potency, µM, without a hit: max response, negative = inhibition, hits mostly inhibitors; 2.8% of 360,000 active; AID 720504; further: potency means the concentration at half of the fitted maximal effect; series mostly up to about 57 µM; nearly all actives have a fitted effect of over 65% in size
The depositor's hits bear a star; ? = inconclusive; . = no result shown; [ ] = dose if it differs, or a comment. Unless noted, the call rests on the fitted dose curve; in most records, active means well fitted curve in the direction sought with a large enough effect; inconclusive means small, poorly fitted or top-dose-only effect, or another doubt; inactive means no such curve, though single readings can be large; an effect the other way counts as inactive or inconclusive. Unless noted, on the % scale 0 is the no-effect control and ±100 the full control effect.

SMILES	PI5P4Ka inh	WRN inhibitor	USP2a block	USP1-UAF1 inh	PLK1 PBD block
CC(C)C1CC(O)(C2(O)CCCCC2)ON1 (centres undefined)	-27	6%	2%	-22%	3.4µM*
CCCCc1nnc(NC(=O)CSc2nc(O)c(-c3ccccc3)c(=O)[nH]2)s1	-22	-4%	-2%	-22%	-12%
COc1ccc(N2C(=O)CC(Sc3n[nH]c(-c4ccccc4)n3)C2=O)cc1 (centres undefined)	-17	-14%	-1%	?	27µM*
COC(=O)c1ccc(C)c(NC(=O)CSc2sc3c(O)cc(=O)[nH]c3c2C#N)c1	-64*	?	-2%	3%	?
Cc1c(C(=O)OC2CCCC2)[nH]c2c1C(=O)CC(c1ccco1)C2 (centres undefined)	?	-14%[11.6 µM]	3%	-16%	-19%
C=CCNC(=O)CCCOc1cc(C)ccc1C	.	-2%	1%	-13%	27µM*
COc1ccc(C)c2sc(N(Cc3cccnc3)C(=O)CCc3ccccc3)nc12	.	.	.	-8%	.
CCC1CN(C(=O)N2CCC(C(=O)NCCc3ccccc3Cl)CC2)c2cc(C)ccc2O1 (centres undefined)	.	.	.	-6%	.
COC(=O)C1=C(C)N(C)C(=O)NC1c1c(OC)ccc2ccccc12 (centres undefined)	14	-6%	0%	-3%	-2%
COc1ccc(CNC(=O)CSc2ccsc2[N+](=O)[O-])cc1	-50*	-11%	1%	-23%	?
Cc1ccccc1C(=O)NCC(c1cccnc1)N1CCc2ccccc21 (centres undefined)	.	.	.	8%	.
O=C(OCC(=O)N1CCN(C(=O)c2ccco2)CC1)c1cc(-c2ccco2)nc2ccccc12	.	50µM*	2%	?	?
O=C1CCCC2=C1C(c1cn(-c3ccccc3)nc1-c1cccs1)c1c([nH]c(=O)[nH]c1=O)N2 (centres undefined)	.	-15%	-2%	-9%	24µM*
CCn1nc(NS(=O)(=O)c2ccc(NC(C)=O)cc2)c2cc3ccc(C)cc3nc21	15	-8%	-1%	-6%	?
COC(=O)c1scc(-c2ccc(C)cc2)c1S(=O)(=O)Nc1ccc(NC(C)=O)cc1	.	.	.	-29%	.
CCN(C(=O)Cn1c(=O)n(CCCS(=O)(=O)C2CCCCC2)c(=O)c2ccccc21)c1cccc(C)c1	.	.	.	-10%	.
Cc1ccc(-n2ncc3c2CC(C)(C)CC3NC(=O)CCCN2CCCCC2=O)cc1 (centres undefined)	6	0%	-1%	-2%	27µM*
N#CCSc1nc2c(cc1C#N)CCCC2	-1	2%	-1%	0%	-13%
O=C(Cc1ccc(Br)cc1)Nc1ccc(S(=O)(=O)NCC2CCCO2)cc1 (centres undefined)	?	-31%	4%	-7%	24µM*
O=C(N/N=C/c1ccco1)c1cccc(N2Cc3ccccc3C2)c1	-88*	-20%[11.6 µM]	-1%	?	27µM*
Cc1ccc(/C=C/C(=O)O)cc1S(=O)(=O)N1CCCc2ccccc21	-90*	-5%	0%	-4%	-28%
O=C(N/N=C/c1ccccc1Cl)c1[nH]c2ccc(Br)cc2c1-c1ccccc1	6	25µM*	-1%	?	29%
COc1cc(C2C(=O)N(C3CCCCCC3)CC(=O)N2CCC2=CCCCC2)ccc1OC(C)C (centres undefined)	.	.	.	-11%	.
Cc1ccc(C(=O)N[C@@H](C)CN2C3=NC[C@H](C(C)C)N3C[C@H]2Cc2ccc(O)cc2)cc1Br	?	-2%	0%	6%	27µM*
CC(C)c1ccccc1NC(=O)COC(=O)Cc1cccc(C(F)(F)F)c1	5	-18%	2%	-3%	27µM*
SMILES	PI5P4Ka inh	WRN inhibitor	USP2a block	USP1-UAF1 inh	PLK1 PBD block
Nc1c(/C=C2/C=CC(=O)C(O)=C2)c(=O)nc2sc(CC(=O)N3CCCCC3)nn12	-11	-3%	0%	-18%	-1%
Cn1c(SCC(=O)NC2CCCC2)nnc1-c1ccncc1	-3	0%	-1%	-20%	3%
CC1=[N+](C)c2c(ccc3cccnc23)C1(C)C	-19	56µM*	18%	-16%	-25%
COCCNC(=O)Cn1c(=O)n(CCCC(=O)NCc2ccc3c(c2)OCO3)c(=O)c2sccc21	-7	2%	2%	-10%	27µM*
Cc1ccc(S(=O)(=O)/N=C(\Sc2ccccc2)c2ccccc2)cc1	.	-13%	2%	-8%	?
Cc1nnc(SCC(=O)N/N=C/c2cc(Cl)c(O)c(Cl)c2)s1	-79*	-14%	1%	-3%	-20%
Cc1nc(-c2ccc(C(=O)N3CCOCC3)cc2)cs1	-15	3%	1%	-17%	-2%
COc1ccc(S(=O)(=O)Nc2cc3c(cc2NCc2ccccc2)n(C)c(=O)n3C)cc1	.	.	.	-23%	.
CNS(=O)(=O)c1cc(-c2nnc(Nc3cc(C)ccc3C)c3ccccc23)ccc1C	.	.	.	-2%	.
COc1cc(/C=C2\SC(=S)N(NS(=O)(=O)c3ccc(C)cc3)C2=O)ccc1O	-68*	45µM*	3%	-26%	14%
Cc1ccc2nc(SCc3cn4cccnc4n3)[nH]c2c1	-12	-12%	0%	-9%	27µM*
COc1ccc(N=C2NN=C(c3ccc4c(c3)OCCO4)CS2)cc1	-21	-3%	1%	?	27µM*
COc1ccc2c(c1)CCCC2NS(=O)(=O)OCC(Cl)(Cl)Cl (centres undefined)	6	-6%	4%	?	-9%
N#C/C(=C\c1ccccc1C(=O)O)c1nc2ccccc2[nH]1	-2	3%	-1%	-19%	-2%
COc1ccnc(Oc2ccccc2)c1C(=O)N/C=N/OCc1ccc(F)cc1Cl	.	-34%	-11%	-6%	-2%
CC(=O)N1CCN(c2ccc(NCc3cccc4ccccc34)cc2)CC1	-15	-15%	0%	-26%	24µM*
CC(Sc1ccccn1)C(=O)Nc1ccccc1 (centres undefined)	.	9%	-3%	-7%	24µM*
c1nc(SSc2ncnc3nc[nH]c23)c2[nH]cnc2n1	-80*	40µM*	.	-18%	0.84µM*
O=C(CNS(=O)(=O)c1c(Cl)cccc1Cl)OCC(=O)c1ccc[nH]1	-51*	-4%[11.6 µM]	1%	-18%	-3%
FC(F)(F)c1ccccc1Cc1c(-c2ccco2)nc2ccc(Br)cn12	-11	-14%	.	.	27µM*
Cc1ccc(C(=O)NCCn2cc(SCC(=O)Nc3cc(C)on3)c3ccccc32)cc1	2	-1%	2%	-21%	1%
Cn1c(=S)ccc2ccccc21	-2	-7%	1%	-24%	27µM*
Cc1ccc(S(=O)(=O)NN2C(=O)/C(=C/c3cccc(F)c3)SC2=S)cc1	-17	-16%	2%	-27%	?
Cc1cc2c(cc1S(=O)(=O)N(C)CC(=O)Nc1cccc(C#N)c1)OCC(=O)N2	.	.	.	-21%	.
O=S(=O)(Nc1cc(S(=O)(=O)N2CCCC2)ccc1O)c1ccc(Cl)s1	-3	0%	0%	-2%	-5%
CCC(C)(C)n1nnnc1C(c1ccccc1)N1CCc2ccccc2C1 (centres undefined)	9	-10%	4%	-27%	-2%
COc1ccc2c(c1)c1ccc3c(c1n2C)C(=O)C=CC3=O	-74*	-16%	4%	-19%	?
O=C(CN1CCCc2ccccc21)NC(=O)NC1CCCCC1	?	2%	-3%	-21%	27µM*
